Results filed as inconclusive are left out. Where a call stands in place of a potency, no number is given. Active and inactive are the calls of the source. Calls come from the whole dose curve.
What follows are compounds tested against Acetylcholinesterase (Homo sapiens) (UniProt P22303) (assay: Acetylcholinesterase (AChE) small molecule antagonists: fluorescence cell-based qHTS assay (AID 1347398; note: nearly all actives have a fitted effect of over 50% in size)). Details: SH-SY5Y cells; Potency: AChE activity; outcome: AChE activity; series mostly up to 115 µM.
In short: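 Thiocholine generated from acetylthiocholine by SH-SY5Y cell AChE is detected with Thiolite Green (Ex/Em 490/520 nm) after 40 min at room temperature, following 30 min compound pretreatment at 37 C.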

Acetylcholinesterase (Homo sapiens), sequence (P22303 whole entry, looked up): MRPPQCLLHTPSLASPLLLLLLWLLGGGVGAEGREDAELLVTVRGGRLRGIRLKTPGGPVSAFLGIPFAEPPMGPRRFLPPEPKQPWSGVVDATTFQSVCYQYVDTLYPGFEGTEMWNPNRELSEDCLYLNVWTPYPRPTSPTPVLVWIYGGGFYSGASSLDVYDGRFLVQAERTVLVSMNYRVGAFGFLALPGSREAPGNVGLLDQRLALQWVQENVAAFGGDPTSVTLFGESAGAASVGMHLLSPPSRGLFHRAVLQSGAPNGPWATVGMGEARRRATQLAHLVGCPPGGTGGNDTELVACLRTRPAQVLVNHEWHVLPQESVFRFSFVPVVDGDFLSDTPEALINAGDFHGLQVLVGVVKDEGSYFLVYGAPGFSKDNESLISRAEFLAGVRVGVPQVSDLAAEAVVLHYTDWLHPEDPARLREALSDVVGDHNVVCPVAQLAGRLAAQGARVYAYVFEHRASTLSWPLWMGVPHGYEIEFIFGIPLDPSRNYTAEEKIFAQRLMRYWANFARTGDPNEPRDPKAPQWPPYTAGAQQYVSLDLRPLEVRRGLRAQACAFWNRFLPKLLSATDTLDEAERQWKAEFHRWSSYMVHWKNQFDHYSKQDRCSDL

Compound | Potency | activity change, negative = inhibition
Nc1cc([N+](=O)[O-])cc(Cl)c1O | inactive | –
c1cc2ccc3ccc4ccc5cccc6c(c1)c2c3c4c56 | – | 9.19% [at 3.98 µM] (inactive)
O=C(COCCOCCOCC(=O)Nc1c(I)cc(I)c(C(=O)O)c1I)Nc1c(I)cc(I)c(C(=O)O)c1I | inactive | –
O=C(O)C1CCC(C(=O)O)CC1 (stereo not given) | inactive | –
O=C1OC(=O)C2CC=CCC12 (stereo not given) | inactive | –
CCC(=O)Nc1ccc(O)cc1 | inactive | –
O=C1O[C@H]([C@@H](O)CO)C(O)=C1O | inactive | –
c1ccc2nccnc2c1 | inactive | –
C=COC(=O)C(C)(CC)CCC(C)C (stereo not given) | inactive | –
COC(=O)Nc1nc2ccc(C(=O)C3CC3)cc2[nH]1 | inactive | –
COc1ccc(-c2cc(C(F)F)nn2-c2ccc(S(N)(=O)=O)cc2)cc1F | inactive | –
CCC(CC)(CC(=O)Nc1cccc(/C=C/c2nc(C3CCC3)cs2)c1)C(=O)O | inactive | –
COC(=O)CCS | inactive | –
C/C(C=O)=C\c1ccccc1 | inactive | –
NCCCN1CCN(CCCN)CC1 | inactive | –
CC1=NC(C)OC1C (stereo not given) | inactive | –
CCC(=O)O[C@]1(C(=O)CCl)[C@@H](C)C[C@H]2[C@@H]3CCC4=CC(=O)C=C[C@]4(C)[C@@]3(F)[C@@H](O)C[C@@]21C | inactive | –
OB(O)O | inactive | –
O=C(c1ccc(O)cc1)c1ccc(O)cc1 | inactive | –
CC(C)(N=C=O)c1cccc(C(C)(C)N=C=O)c1 | inactive | –

Compound | Potency | activity change, negative = inhibition
CN1C(=O)c2ccccc2C1=O | inactive | –
CC(=O)c1ccc(C(C)=O)cc1 | inactive | –
COC(=O)c1c(Cl)c(Cl)c(C(=O)OC)c(Cl)c1Cl | inactive | –
CCOC(=O)C(C)C(C)=O (stereo not given) | inactive | –
CC(C)(CO)COC(=O)C(C)(C)CO | inactive | –
OCCN1CCN(CCCN2c3ccccc3C=Cc3ccccc32)CC1 | inactive | –
Cc1cc(Br)ccc1NC(=O)CCl | inactive | –
COC(=O)N/N=C/c1c[n+]([O-])c2ccccc2[n+]1[O-] | inactive | –
NCCO | inactive | –
O=C1CCCCCCCCCCCCCC1 | inactive | –
CCCCCCCCCOS(=O)(=O)O | inactive | –
CO[Si](CCCNCCN)(OC)OC | inactive | –
Cc1ccc(C(=O)Nc2ccc(S(=O)(=O)O)c3cc(S(=O)(=O)O)cc(S(=O)(=O)O)c23)cc1NC(=O)c1cccc(NC(=O)Nc2cccc(C(=O)Nc3cc(C(=O)Nc4ccc(S(=O)(=O)O)c5cc(S(=O)(=O)O)cc(S(=O)(=O)O)c45)ccc3C)c2)c1 | inactive | –
CC(C)(c1ccc(Oc2ccc(N)cc2)cc1)c1ccc(Oc2ccc(N)cc2)cc1 | inactive | –
CC1=CC[C@H](C(C)C)C=C1 | inactive | –
Oc1c(Cl)cc(Cl)c(Cl)c1Cl | inactive | –
Cc1ccccc1N=C(N)Nc1ccccc1C | inactive | –
COc1ccc(O)cc1 | inactive | –
C[C@]12C=CC(=O)C=C1CC[C@@H]1[C@@H]2C(=O)C[C@@]2(C)[C@H]1CC[C@]2(O)C(=O)CO | inactive | –
COc1ccc2nc(S(=O)Cc3ncc(C)c(OC)c3C)[nH]c2c1 (stereo not given) | inactive | –

These compounds were tested against Acetylcholinesterase (Homo sapiens) (UniProt P22303) (assay: Acetylcholinesterase (AChE) small molecule antagonists: enzyme-based qHTS assay with human liver microsomes (AID 1347399; note: nearly all actives have a fitted effect of over 60% in size)). Details: Potency: qHTS inhibition; outcome: qHTS inhibition; series mostly up to 115 µM.
In short: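 Recombinant human AChE (50 mU/mL in the enzyme mix) and human liver microsomes (0.25 mg/mL final) were preincubated with compound and NADPH (0.25 mg/mL final) for 30 min at 37 C. Acetylthiocholine/DTNB was then added; thiocholine was read colorimetrically after 10 min at room temperature.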

Compound | Potency | activity change, negative = inhibition
Nc1cc([N+](=O)[O-])cc(Cl)c1O | inactive | –
c1cc2ccc3ccc4ccc5cccc6c(c1)c2c3c4c56 | – | 0.324% [at 4.07 µM] (inactive)
O=C(COCCOCCOCC(=O)Nc1c(I)cc(I)c(C(=O)O)c1I)Nc1c(I)cc(I)c(C(=O)O)c1I | inactive | –
O=C(O)C1CCC(C(=O)O)CC1 (stereo not given) | inactive | –
O=C1OC(=O)C2CC=CCC12 (stereo not given) | inactive | –
CCC(=O)Nc1ccc(O)cc1 | inactive | –
O=C1O[C@H]([C@@H](O)CO)C(O)=C1O | inactive | –
c1ccc2nccnc2c1 | inactive | –
C=COC(=O)C(C)(CC)CCC(C)C (stereo not given) | inactive | –
COC(=O)Nc1nc2ccc(C(=O)C3CC3)cc2[nH]1 | inactive | –
COc1ccc(-c2cc(C(F)F)nn2-c2ccc(S(N)(=O)=O)cc2)cc1F | inactive | –
CCC(CC)(CC(=O)Nc1cccc(/C=C/c2nc(C3CCC3)cs2)c1)C(=O)O | inactive | –
COC(=O)CCS | inactive | –
C/C(C=O)=C\c1ccccc1 | inactive | –
NCCCN1CCN(CCCN)CC1 | inactive | –
CC1=NC(C)OC1C (stereo not given) | inactive | –
CCC(=O)O[C@]1(C(=O)CCl)[C@@H](C)C[C@H]2[C@@H]3CCC4=CC(=O)C=C[C@]4(C)[C@@]3(F)[C@@H](O)C[C@@]21C | inactive | –
OB(O)O | inactive | –
O=C(c1ccc(O)cc1)c1ccc(O)cc1 | inactive | –
CC(C)(N=C=O)c1cccc(C(C)(C)N=C=O)c1 | inactive | –

Compound | Potency | activity change, negative = inhibition
CN1C(=O)c2ccccc2C1=O | inactive | –
CC(=O)c1ccc(C(C)=O)cc1 | inactive | –
COC(=O)c1c(Cl)c(Cl)c(C(=O)OC)c(Cl)c1Cl | inactive | –
CCOC(=O)C(C)C(C)=O (stereo not given) | inactive | –
CC(C)(CO)COC(=O)C(C)(C)CO | inactive | –
OCCN1CCN(CCCN2c3ccccc3C=Cc3ccccc32)CC1 | inactive | –
Cc1cc(Br)ccc1NC(=O)CCl | inactive | –
COC(=O)N/N=C/c1c[n+]([O-])c2ccccc2[n+]1[O-] | inactive | –
NCCO | inactive | –
O=C1CCCCCCCCCCCCCC1 | inactive | –
CCCCCCCCCOS(=O)(=O)O | inactive | –
CO[Si](CCCNCCN)(OC)OC | inactive | –
Cc1ccc(C(=O)Nc2ccc(S(=O)(=O)O)c3cc(S(=O)(=O)O)cc(S(=O)(=O)O)c23)cc1NC(=O)c1cccc(NC(=O)Nc2cccc(C(=O)Nc3cc(C(=O)Nc4ccc(S(=O)(=O)O)c5cc(S(=O)(=O)O)cc(S(=O)(=O)O)c45)ccc3C)c2)c1 | inactive | –
CC(C)(c1ccc(Oc2ccc(N)cc2)cc1)c1ccc(Oc2ccc(N)cc2)cc1 | inactive | –
CC1=CC[C@H](C(C)C)C=C1 | inactive | –
Oc1c(Cl)cc(Cl)c(Cl)c1Cl | inactive | –
Cc1ccccc1N=C(N)Nc1ccccc1C | inactive | –
COc1ccc(O)cc1 | inactive | –
C[C@]12C=CC(=O)C=C1CC[C@@H]1[C@@H]2C(=O)C[C@@]2(C)[C@H]1CC[C@]2(O)C(=O)CO | inactive | –
COc1ccc2nc(S(=O)Cc3ncc(C)c(OC)c3C)[nH]c2c1 (stereo not given) | inactive | –

— PubChem BioAssay (Tox21)
